Experimental data taken from ChEMBL document CHEMBL1961873, “Compounds: GSK PKIS; Assays: Nanosyn kinase panel” (2012).

Assays:
[1] = target: High affinity nerve growth factor receptor (Homo sapiens) (UniProt P04629); details: at 1 µM;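 further: each value is the mean percent inhibition of TRKA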
[2] = target: BDNF/NT-3 growth factors receptor (Homo sapiens) (UniProt Q16620); details: at 0.1 µM
[3] = target: BDNF/NT-3 growth factors receptor (Homo sapiens) (UniProt Q16620); details: at 1 µM
[4] = target: NT-3 growth factor receptor (Homo sapiens) (UniProt Q16288); details: at 0.1 µM
[5] = target: NT-3 growth factor receptor (Homo sapiens) (UniProt Q16288); details: at 1 µM
[6] = target: T1, Tyrosine-protein kinase TXK (Homo sapiens) (UniProt P42681); details: at 0.1 µM
T1 sequence (whole entry): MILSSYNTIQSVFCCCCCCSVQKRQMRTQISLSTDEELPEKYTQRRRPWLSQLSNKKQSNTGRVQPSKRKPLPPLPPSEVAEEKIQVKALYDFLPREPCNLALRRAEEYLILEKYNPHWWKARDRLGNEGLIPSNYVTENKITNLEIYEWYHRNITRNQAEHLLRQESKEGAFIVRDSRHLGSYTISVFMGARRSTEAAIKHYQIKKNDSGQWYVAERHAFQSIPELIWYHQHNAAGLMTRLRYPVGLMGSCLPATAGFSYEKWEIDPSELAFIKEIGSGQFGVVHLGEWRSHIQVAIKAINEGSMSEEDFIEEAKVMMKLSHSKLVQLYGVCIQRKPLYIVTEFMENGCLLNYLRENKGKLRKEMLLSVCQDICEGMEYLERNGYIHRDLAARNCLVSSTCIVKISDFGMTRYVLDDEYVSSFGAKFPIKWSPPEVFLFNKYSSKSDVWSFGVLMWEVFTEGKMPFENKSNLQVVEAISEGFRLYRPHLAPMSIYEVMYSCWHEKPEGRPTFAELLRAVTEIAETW

[7] = target: T1, Tyrosine-protein kinase TXK (Homo sapiens); details: at 1 µM
[8] = target: Non-receptor tyrosine-protein kinase TYK2 (Homo sapiens) (UniProt P29597); details: at 0.1 µM;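 further: each value is a mean of the inhibition readings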
[9] = target: T2, Dual specificity protein kinase TTK (Homo sapiens) (UniProt P33981); details: at 1 µM;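 further: reported figures are mean TTK inhibition at 1 µM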
T2 sequence (whole entry): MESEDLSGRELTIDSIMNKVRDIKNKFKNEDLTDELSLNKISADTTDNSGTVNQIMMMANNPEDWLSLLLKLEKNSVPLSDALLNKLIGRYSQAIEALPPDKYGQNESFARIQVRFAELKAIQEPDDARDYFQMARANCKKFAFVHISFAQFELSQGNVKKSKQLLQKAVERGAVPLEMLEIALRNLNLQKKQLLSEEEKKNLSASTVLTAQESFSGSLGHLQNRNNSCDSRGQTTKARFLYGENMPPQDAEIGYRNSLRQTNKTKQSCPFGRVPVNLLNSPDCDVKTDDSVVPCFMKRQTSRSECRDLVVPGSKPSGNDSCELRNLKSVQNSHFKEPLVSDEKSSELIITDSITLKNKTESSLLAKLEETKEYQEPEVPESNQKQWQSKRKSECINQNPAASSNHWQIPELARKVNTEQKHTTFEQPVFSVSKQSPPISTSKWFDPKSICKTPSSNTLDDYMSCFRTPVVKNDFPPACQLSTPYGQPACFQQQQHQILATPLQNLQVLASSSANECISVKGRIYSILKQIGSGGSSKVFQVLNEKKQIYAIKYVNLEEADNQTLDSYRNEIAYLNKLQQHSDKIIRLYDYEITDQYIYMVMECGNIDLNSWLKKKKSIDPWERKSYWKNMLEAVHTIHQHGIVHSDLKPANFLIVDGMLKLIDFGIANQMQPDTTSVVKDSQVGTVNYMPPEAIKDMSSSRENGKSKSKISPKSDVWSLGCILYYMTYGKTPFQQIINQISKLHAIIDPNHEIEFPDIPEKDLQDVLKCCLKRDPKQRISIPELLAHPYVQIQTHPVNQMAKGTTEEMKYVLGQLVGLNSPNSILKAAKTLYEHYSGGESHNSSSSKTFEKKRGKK

[10] = target: T3, Aurora kinase A (Homo sapiens) (UniProt O14965); details: at 0.1 µM
T3 sequence (whole entry): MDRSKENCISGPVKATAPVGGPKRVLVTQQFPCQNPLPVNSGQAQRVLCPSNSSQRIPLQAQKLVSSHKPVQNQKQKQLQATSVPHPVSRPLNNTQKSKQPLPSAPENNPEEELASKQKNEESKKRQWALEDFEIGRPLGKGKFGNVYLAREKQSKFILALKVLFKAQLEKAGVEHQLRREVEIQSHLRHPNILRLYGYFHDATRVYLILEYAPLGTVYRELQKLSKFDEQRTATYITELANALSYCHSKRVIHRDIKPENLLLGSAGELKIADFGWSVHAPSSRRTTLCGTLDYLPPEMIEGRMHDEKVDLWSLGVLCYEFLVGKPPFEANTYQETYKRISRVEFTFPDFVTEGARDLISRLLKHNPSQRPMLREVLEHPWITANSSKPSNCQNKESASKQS

[11] = target: T3, Aurora kinase A (Homo sapiens); details: at 1 µM
[12] = target: Aurora kinase B (Homo sapiens) (UniProt Q96GD4); details: at 0.1 µM
[13] = target: Aurora kinase B (Homo sapiens) (UniProt Q96GD4); details: at 1 µM
[14] = target: T4, Aurora kinase C (Homo sapiens) (UniProt Q9UQB9); details: at 0.1 µM
T4 sequence (whole entry): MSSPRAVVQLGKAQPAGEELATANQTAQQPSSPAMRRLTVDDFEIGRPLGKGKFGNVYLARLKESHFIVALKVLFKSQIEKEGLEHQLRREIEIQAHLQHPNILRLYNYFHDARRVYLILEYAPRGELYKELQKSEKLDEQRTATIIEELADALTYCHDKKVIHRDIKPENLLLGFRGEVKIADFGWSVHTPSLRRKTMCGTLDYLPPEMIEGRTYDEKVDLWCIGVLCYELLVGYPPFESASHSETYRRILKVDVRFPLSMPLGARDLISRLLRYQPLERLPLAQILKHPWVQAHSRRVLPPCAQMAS

[15] = target: T4, Aurora kinase C (Homo sapiens); details: at 1 µM
[16] = target: Serine/threonine-protein kinase 10 (Homo sapiens) (UniProt O94804); details: at 0.1 µM
[17] = target: Serine/threonine-protein kinase 10 (Homo sapiens) (UniProt O94804); details: at 1 µM
[18] = target: T5, Mitogen-activated protein kinase kinase kinase kinase 2 (Homo sapiens) (UniProt Q12851); details: at 0.1 µM
T5 sequence (whole entry): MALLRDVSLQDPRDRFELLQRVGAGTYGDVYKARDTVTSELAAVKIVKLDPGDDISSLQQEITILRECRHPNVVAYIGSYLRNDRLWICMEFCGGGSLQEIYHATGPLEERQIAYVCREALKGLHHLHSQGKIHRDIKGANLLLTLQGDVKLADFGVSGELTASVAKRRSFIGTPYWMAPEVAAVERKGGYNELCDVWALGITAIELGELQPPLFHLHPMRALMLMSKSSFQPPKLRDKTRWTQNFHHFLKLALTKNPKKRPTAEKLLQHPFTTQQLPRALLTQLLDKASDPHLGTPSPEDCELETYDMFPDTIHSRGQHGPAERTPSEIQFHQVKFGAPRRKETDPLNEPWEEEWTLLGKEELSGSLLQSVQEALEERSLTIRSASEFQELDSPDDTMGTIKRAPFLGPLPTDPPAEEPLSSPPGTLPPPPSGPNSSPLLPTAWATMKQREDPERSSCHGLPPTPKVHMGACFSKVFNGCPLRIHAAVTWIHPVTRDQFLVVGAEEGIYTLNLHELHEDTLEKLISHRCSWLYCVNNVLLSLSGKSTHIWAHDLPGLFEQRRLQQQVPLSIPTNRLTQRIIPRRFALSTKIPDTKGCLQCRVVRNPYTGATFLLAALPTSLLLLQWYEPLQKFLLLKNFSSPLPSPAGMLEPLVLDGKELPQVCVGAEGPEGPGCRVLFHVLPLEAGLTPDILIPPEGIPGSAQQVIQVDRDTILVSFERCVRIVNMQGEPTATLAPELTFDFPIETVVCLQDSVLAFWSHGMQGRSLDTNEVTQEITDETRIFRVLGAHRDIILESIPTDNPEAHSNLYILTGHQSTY

[19] = target: T5, Mitogen-activated protein kinase kinase kinase kinase 2 (Homo sapiens); details: at 1 µM
[20] = target: Mitogen-activated protein kinase kinase kinase kinase 4 (Homo sapiens) (UniProt O95819); details: at 0.1 µM
Chain of Mitogen-activated protein kinase kinase kinase kinase 4 (Homo sapiens) (O95819 2-1239 limits assumed): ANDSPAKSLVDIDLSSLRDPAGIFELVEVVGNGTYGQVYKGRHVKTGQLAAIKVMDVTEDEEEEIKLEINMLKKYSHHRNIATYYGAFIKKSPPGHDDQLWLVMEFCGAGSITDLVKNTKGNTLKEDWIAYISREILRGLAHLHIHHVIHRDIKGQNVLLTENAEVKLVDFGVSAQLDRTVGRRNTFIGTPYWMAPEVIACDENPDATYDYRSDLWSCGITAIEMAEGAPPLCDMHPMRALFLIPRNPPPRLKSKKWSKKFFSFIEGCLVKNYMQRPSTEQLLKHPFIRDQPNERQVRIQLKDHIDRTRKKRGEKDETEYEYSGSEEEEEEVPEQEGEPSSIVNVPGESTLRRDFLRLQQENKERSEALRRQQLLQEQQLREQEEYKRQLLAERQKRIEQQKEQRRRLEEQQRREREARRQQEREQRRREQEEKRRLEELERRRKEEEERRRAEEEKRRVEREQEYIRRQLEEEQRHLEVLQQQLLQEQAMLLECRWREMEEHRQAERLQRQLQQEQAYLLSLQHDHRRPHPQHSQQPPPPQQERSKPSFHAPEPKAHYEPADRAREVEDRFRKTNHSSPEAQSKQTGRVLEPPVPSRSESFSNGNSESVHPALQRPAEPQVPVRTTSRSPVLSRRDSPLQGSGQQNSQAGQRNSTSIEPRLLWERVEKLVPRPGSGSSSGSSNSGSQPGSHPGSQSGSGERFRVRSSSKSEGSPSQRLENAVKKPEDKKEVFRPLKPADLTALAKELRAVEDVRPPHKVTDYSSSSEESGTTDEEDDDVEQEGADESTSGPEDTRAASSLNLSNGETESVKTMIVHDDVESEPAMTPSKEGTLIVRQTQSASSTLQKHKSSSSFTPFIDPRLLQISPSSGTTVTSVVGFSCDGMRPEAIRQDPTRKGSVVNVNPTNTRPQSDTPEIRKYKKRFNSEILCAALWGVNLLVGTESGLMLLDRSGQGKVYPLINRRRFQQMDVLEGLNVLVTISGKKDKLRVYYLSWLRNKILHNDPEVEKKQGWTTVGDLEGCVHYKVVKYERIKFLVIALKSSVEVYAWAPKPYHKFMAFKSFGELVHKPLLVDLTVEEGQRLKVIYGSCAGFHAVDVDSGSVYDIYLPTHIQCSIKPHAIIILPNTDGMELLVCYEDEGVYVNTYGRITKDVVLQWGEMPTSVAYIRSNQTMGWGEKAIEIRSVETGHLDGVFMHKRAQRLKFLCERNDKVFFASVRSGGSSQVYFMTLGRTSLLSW

Chain of Aurora kinase B (Homo sapiens) (Q96GD4 whole entry): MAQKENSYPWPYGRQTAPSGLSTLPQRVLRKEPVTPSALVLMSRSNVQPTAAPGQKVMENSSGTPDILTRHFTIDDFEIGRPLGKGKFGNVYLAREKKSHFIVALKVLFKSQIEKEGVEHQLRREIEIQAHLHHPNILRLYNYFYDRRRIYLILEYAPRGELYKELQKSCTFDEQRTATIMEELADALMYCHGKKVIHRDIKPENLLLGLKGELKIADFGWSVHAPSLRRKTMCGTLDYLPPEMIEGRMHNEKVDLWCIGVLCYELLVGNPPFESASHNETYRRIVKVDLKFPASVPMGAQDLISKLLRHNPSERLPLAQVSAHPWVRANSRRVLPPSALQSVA
Chain of NT-3 growth factor receptor (Homo sapiens) (Q16288 32-839 limits assumed): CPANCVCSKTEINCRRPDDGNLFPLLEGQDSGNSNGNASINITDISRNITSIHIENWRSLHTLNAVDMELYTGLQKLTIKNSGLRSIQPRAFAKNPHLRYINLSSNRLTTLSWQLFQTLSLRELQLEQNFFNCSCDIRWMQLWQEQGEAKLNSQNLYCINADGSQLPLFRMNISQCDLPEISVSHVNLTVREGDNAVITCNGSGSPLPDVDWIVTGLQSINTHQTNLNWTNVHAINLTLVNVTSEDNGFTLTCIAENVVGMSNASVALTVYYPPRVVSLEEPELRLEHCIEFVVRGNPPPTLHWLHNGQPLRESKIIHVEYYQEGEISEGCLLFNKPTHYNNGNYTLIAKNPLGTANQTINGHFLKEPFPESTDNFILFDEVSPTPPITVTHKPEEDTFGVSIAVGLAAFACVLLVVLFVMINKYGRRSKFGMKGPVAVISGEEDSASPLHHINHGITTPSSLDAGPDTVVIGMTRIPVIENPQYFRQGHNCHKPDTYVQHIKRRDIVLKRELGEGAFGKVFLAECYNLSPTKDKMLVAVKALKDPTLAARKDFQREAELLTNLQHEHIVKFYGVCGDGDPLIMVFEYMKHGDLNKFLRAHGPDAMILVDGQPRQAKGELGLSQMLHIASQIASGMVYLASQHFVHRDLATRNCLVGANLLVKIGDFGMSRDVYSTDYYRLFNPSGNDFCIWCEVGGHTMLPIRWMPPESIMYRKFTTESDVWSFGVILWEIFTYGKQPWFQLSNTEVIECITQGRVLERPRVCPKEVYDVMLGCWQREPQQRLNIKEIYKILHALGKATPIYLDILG
Chain of High affinity nerve growth factor receptor (Homo sapiens) (P04629 33-796 limits assumed): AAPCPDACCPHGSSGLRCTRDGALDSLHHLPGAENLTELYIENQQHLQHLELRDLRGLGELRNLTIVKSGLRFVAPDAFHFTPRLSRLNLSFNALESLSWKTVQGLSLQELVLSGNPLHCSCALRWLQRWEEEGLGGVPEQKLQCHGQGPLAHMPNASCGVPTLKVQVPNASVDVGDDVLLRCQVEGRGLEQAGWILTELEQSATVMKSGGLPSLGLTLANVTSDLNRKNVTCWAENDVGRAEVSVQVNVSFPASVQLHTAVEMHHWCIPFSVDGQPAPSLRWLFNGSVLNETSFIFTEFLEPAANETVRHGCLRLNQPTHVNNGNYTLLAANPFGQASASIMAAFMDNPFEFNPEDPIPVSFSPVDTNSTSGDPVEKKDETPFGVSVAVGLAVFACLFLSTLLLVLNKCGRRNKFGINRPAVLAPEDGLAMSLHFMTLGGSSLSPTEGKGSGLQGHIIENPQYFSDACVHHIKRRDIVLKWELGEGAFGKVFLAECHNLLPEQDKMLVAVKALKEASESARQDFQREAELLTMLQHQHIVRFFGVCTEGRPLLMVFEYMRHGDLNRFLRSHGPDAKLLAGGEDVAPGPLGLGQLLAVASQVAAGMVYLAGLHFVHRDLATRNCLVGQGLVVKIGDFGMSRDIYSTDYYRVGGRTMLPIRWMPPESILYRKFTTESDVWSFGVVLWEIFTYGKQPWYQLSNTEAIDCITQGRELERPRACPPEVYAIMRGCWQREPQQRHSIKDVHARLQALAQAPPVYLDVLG
Chain of Serine/threonine-protein kinase 10 (Homo sapiens) (O94804 whole entry, looked up): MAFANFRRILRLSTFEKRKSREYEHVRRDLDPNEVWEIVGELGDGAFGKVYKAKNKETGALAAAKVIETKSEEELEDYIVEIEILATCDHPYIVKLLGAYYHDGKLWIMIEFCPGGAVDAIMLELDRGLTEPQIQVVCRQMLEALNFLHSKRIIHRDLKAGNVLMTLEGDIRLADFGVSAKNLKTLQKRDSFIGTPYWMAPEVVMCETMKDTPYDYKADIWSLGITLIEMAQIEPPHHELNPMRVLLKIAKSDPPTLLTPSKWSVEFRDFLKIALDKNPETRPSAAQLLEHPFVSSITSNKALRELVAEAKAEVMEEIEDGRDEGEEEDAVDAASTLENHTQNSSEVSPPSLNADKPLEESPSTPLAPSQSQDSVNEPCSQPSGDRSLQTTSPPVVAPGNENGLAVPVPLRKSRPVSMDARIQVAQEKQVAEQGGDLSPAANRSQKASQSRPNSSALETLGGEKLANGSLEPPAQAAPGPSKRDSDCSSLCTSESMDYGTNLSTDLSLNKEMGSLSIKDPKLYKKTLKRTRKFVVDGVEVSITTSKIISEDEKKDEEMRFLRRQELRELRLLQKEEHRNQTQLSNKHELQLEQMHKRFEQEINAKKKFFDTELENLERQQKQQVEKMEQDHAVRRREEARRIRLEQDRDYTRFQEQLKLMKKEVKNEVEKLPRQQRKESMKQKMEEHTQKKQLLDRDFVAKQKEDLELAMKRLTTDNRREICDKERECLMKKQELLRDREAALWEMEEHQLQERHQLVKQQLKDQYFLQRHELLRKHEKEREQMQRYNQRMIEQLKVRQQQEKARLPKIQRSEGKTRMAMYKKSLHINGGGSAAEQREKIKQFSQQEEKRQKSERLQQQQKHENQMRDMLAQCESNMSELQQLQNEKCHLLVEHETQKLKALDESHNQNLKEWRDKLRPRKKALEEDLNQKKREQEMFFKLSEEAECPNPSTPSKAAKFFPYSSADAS
Chain of BDNF/NT-3 growth factors receptor (Homo sapiens) (Q16620 32-822 limits assumed): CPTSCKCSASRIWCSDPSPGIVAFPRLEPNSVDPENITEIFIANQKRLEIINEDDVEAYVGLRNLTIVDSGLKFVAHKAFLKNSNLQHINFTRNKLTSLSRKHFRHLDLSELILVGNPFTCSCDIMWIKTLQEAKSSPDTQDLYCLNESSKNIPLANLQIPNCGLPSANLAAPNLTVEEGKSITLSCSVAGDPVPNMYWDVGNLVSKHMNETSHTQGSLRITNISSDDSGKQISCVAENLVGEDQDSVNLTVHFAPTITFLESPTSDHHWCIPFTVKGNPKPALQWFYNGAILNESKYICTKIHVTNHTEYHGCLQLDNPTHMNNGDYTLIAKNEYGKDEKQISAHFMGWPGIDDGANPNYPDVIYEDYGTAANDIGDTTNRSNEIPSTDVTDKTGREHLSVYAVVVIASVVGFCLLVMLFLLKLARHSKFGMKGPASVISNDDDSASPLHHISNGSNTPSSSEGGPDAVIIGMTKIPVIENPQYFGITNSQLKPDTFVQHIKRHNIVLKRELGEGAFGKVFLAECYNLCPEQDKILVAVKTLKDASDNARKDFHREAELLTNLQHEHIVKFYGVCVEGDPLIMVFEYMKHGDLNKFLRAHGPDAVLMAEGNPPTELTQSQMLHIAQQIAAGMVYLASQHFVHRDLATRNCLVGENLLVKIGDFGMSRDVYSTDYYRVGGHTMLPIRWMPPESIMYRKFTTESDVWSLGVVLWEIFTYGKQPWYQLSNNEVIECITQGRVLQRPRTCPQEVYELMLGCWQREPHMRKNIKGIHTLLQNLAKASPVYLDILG

Row | Structure (SMILES) | inhibition [1] [%] | inhibition [2] [%] | inhibition [3] [%] | inhibition [4] [%] | inhibition [5] [%] | inhibition [6] [%] | inhibition [7] [%] | inhibition [8] [%] | inhibition [9] [%] | inhibition [10] [%] | inhibition [11] [%] | inhibition [12] [%] | inhibition [13] [%] | inhibition [14] [%] | inhibition [15] [%] | inhibition [16] [%] | inhibition [17] [%] | inhibition [18] [%] | inhibition [19] [%] | inhibition [20] [%]
1 | O=C(Nc1n[nH]c2cc(-c3ccc(F)cc3)ccc12)C1CC1 | 4.23 | 2.53 | 5.87 | 2.91 | 7.26 | 2.11 | 3.11 | -5.76 | 3.14 | 2.98 | 12.8 | 2.7 | 6.25 | 0.6 | 6.95 | 3.84 | 8.91 | 1.48 | 5.08 | 20.1
2 | CN1CCC(n2cnc(-c3ccc(F)cc3)c2-c2ccnc(Nc3ccccc3)n2)CC1 | 1.74 | 0.31 | 1.95 | 1.52 | 3.75 | 3.25 | 5.32 | 1.84 | 8.53 | 2.13 | 5.7 | 3.55 | 3.9 | 0.71 | -2.98 | 2.62 | 8.59 | 1.51 | 10.3 | 4.88
3 | [O-][S+]1CCN(Cc2ccc(-c3ccc4ncnc(Nc5ccc(OCc6cccc(F)c6)c(Cl)c5)c4c3)o2)CC1 | 3.26 | 3.51 | 2.84 | 2.99 | 3.32 | -0.35 | 5.13 | -1.86 | 13.9 | 4.7 | 4.74 | 4.97 | 9.46 | 0.94 | 6.06 | 9.61 | 15.9 | 1.81 | 5.19 | 7.46
4 | CCN1CCC(CC(=O)Nc2n[nH]c3nnc(-c4cccc(F)c4F)cc23)CC1 | -2.79 | 0.47 | 0.8 | 0.17 | 0.31 | -0.72 | 3.03 | 0.26 | 1.38 | 3.98 | 2.34 | 0.22 | 4.4 | 1.43 | 4.58 | 3.88 | 4.08 | 0.29 | 5.3 | 2.42
5 | CN(C)CCOc1ccc(-c2nc(-c3ccncc3)c(-c3ccc4c(c3)CC/C4=N\O)[nH]2)cc1 | 0.58 | 1.83 | 3.37 | 1.52 | 2.87 | 2.32 | 3.33 | -2.09 | 7.21 | 1.33 | 12 | 1.63 | 6.16 | 1.74 | -1.31 | 22.1 | 69.2 | 0.69 | 3.44 | 9.59
6 | Nc1nc(-c2ccc(F)cc2)c(-c2ccc3ncccc3n2)s1 | 4.77 | 4.19 | 3.45 | 3.72 | 5.31 | 3.19 | 6 | -2.9 | 7.77 | 4.14 | 10.6 | 6.06 | 7.91 | 2.74 | -0.03 | 5.75 | 10.1 | 2.4 | 3.82 | 17.7
